Screening results as filed in PubChem.
TDP1 block: blocks human tyrosyl-DNA phosphodiesterase 1; Q9NUW8; recombinant TDP1, AlphaScreen DNA substrate cleavage; Potency, µM (titrated, usually from 130 µM), without a hit: at the top dose activity change, negative = inhibition, hits mostly inhibitors; actives 0.28% (n = 350,000); note: potency is the fitted concentration of half-maximal effect; % is set by controls: 0 for no effect and ±100 for the full control effect; nearly all actives have a fitted effect of over 40% in size
Target sequence (Q9NUW8 whole entry, looked up): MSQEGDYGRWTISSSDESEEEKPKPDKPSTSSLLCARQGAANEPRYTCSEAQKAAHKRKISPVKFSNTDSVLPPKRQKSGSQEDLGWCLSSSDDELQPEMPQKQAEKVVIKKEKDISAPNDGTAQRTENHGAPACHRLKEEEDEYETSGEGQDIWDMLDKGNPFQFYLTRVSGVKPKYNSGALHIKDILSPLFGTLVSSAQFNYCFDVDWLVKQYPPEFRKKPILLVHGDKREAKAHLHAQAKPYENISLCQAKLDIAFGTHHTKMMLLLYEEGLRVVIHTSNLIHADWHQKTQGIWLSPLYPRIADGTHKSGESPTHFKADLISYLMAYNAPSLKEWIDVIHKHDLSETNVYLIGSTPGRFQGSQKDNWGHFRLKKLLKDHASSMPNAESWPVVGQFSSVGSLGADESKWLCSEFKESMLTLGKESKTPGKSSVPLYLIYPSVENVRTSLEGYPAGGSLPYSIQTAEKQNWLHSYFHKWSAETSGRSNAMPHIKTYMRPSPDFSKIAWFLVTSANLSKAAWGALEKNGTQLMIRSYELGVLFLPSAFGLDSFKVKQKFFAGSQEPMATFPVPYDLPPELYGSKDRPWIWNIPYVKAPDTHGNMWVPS
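AlphaScreen read-out: signal falls as enzyme removes the 3' tyrosine-FITC from a 5'-biotinylated DNA oligo (15 nM, 5 min, RT). Enzyme was E. coli-made recombinant Tdp1 at 1 nM, exposed to compound for 15 min beforehand; beads 10 ug/ml, 10 min.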
TGFb SMAD3 inh: blocks TGF-b signaling | AID 588855 | HepG2 CAGA-GFP TGF-b/SMAD3 reporter, GFP fluorescence, 18 h; TGF-beta stimulated, 500 pg/mL final | actives 1.2% (n = 410,000) | Potency, µM (series often up to 46.1 µM), without a hit: at the highest dose activity, negative = inhibition, hits mostly inhibitors; note: potency is the fitted concentration of half-maximal effect; % is set by controls: 0 for no effect and ±100 for the full control effect; nearly all actives have a fitted effect of over 65% in size
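GFP signal (ex488/em500-530) from TGF-beta-stimulated HEPG2 CAGA-GFP cells, 500 pg/mL final, 18 h at 37 degrees C in DMEM plus 1% FBS, normalized to unstimulated and DMSO-stimulated controls.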
DT40 TDP1 no CPT: qHTS for Inhibitors of human tyrosyl-DNA phosphodiesterase 1 (TDP1): qHTS in cells in absence of CPT | actives 15% (n = 420,000) | DT40 Tdp1-/- hTDP1 cells, no CPT, ATP luminescence, 48 h | Potency, µM (top dose mostly 46.2 µM), for the others: top-dose activity change, negative = growth inhibition, actives largely listed as inhibitors; note: potency is the fitted concentration of half-maximal effect; % is set by controls: 0 for no effect and ±100 for the full control effect; nearly all actives have a fitted effect of over 55% in size
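Chicken DT40 Tdp1-/- cells stably complemented with human TDP1 were seeded at 400 cells/well with DMSO in place of 20 nM camptothecin. After compound pinning, cells grew at least 48 hr at 37 °C; viability read by CellTiter-Glo luminescence.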
TDP1 cell CPT: DT40-hTDP1 cell growth loss with CPT; chicken DT40 Tdp1-/-;hTDP1 cells + 20 nM CPT, ATP luminescence, 48 h; Potency, µM (highest dose often 46.2 µM), for inactives: at the top dose activity change, negative = growth inhibition, actives largely listed as inhibitors; actives 12% (n = 420,000); note: potency is the fitted concentration of half-maximal effect; % is set by controls: 0 for no effect and ±100 for the full control effect; nearly all actives have a fitted effect of over 55% in size
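Chicken DT40 Tdp1-/- cells stably complemented with human TDP1 were seeded at 400 cells/well in medium containing 20 nM camptothecin, exposed to pin-transferred compounds, and grown at 37 °C for at least 48 hr. Viability was read as ATP luminescence.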
HepG2 viability: counter-screen for TGF-b inhibitors: cytotoxicity in HepG2 cells; HepG2 CAGA-GFP viability, ATP luminescence, 18 h; actives 0.76% (n = 410,000); Potency, µM (doses to about 46.1 µM), for inactives: top-dose activity change, negative = cytotoxicity, usual class: cytotoxic; note: potency is the fitted concentration of half-maximal effect
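HepG2 CAGA-GFP cells (1000/well, DMEM with 1% FBS) received compound, then TGF-beta at 500 pg/mL final, and were incubated 18 hours at 37 degrees C. Viability was read by CellTiter-Glo luminescence. Media-only wells were set as complete cell-killing and DMSO as no toxicity.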
IL1B secr inh: blocks inflammasome-driven IL-1 beta release | THP-1 LPS/ATP IL-1B secretion, AlphaLISA, 16 h; active compounds read low | activity change, % at 57.5 µM | actives 4.7% (n = 360,000) | AID 743279; in the data active = activity change below about -50%; inconclusive = mostly about -30% to -49%; note: % is set by controls: 0 for no effect and ±100 for the full control effect
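Secreted IL-1B measured by AlphaLISA bead assay after 16 h compound exposure of THP-1 cells; compounds (final up to 57.5 uM) added 1 h before LPS (250 ng/mL) and ATP (1.25 mM) stimulation; lower signal means less secretion.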
Numbers without * were called inactive; [ ] = remark or other dose. Sampled rows, rich in hits. Any-hit rate of the full collection: about 18%. Unless noted, calls come from the whole dose curve; as a rule, active = well fitted curve in the direction sought with a large enough effect; inconclusive = small, poorly fitted or top-dose-only effect, or another doubt; inactive = no such curve, though single readings can be large; an effect the other way counts as inactive or inconclusive.

For CCOC1=C2[C@@H](CN(S(=O)(=O)c3ccccc3C)[C@H]2c2ccc(Cl)cc2)[C@H]2C(=O)N(C3CCCCC3)C(=O)[C@H]2C1 the results were DT40 TDP1 no CPT inconclusive, TDP1 cell CPT 20.6µM* and IL1B secr inh -4.9.
For Cc1cccc2cc(CN(Cc3nnnn3C3CCCCC3)C3CCCC3)c3nnnn3c12 the results were TDP1 block 4.2%[56.1 µM], TGFb SMAD3 inh -8.4%, DT40 TDP1 no CPT inconclusive, TDP1 cell CPT 20.6µM*, HepG2 viability -14.9% and IL1B secr inh inconclusive.
`COc1cccc(CNC(=O)Cn2ncc3c4ccccc4n(Cc4ccccc4)c3c2=O)c1` gave TDP1 block 5.1%, TGFb SMAD3 inh 7.1%, DT40 TDP1 no CPT -28.1%, TDP1 cell CPT -17.1% and HepG2 viability -0.2%.
Screening CCNc1nc(NC(C)(C)C)nc(N2CCCCC2)n1 returned TDP1 block 4.7%, TGFb SMAD3 inh -29.4%, DT40 TDP1 no CPT 20.6µM*, TDP1 cell CPT 20.6µM*, HepG2 viability -56.2% and IL1B secr inh -81.4*.
`Cc1ccc(NS(=O)(=O)c2ccc(C(=O)NCCCN3CCCC3=O)cc2)cc1C` gave TDP1 block -3.5%, TGFb SMAD3 inh inconclusive, DT40 TDP1 no CPT 23.1µM*, TDP1 cell CPT 13µM*, HepG2 viability 0.2% and IL1B secr inh 1.1.
Screening COc1ccc(S(=O)(=O)N2CCN(c3cc(-c4ccccc4)nc4ncnn34)CC2)cc1 returned TDP1 block 4.0%, TGFb SMAD3 inh inconclusive, DT40 TDP1 no CPT 16.4µM*, TDP1 cell CPT 20.6µM*, HepG2 viability -16.4% and IL1B secr inh -68.7*.
Cn1c(N)c(C(=O)COc2ccc(C#N)cc2)c(=O)n(C)c1=O was read as TDP1 block -12.8%, TGFb SMAD3 inh 4.6%, DT40 TDP1 no CPT -25.8%, TDP1 cell CPT 1.5%, HepG2 viability -1.6% and IL1B secr inh -0.3.
`CCCc1ccc(S(=O)(=O)N2CCC(c3nnnn3-c3ccc(OC)cc3)CC2)cc1` gave TDP1 block 0.0%, TGFb SMAD3 inh -1.2%, DT40 TDP1 no CPT -18.5%, TDP1 cell CPT -29.1% and HepG2 viability -10.5%.
COc1ccc2nc(N/C(=N/S(=O)(=O)c3cccs3)c3ccccc3Cl)sc2c1 was read as TDP1 block 4.9%, TGFb SMAD3 inh -3.6%, DT40 TDP1 no CPT -10.6%, TDP1 cell CPT -10.3%, HepG2 viability -4.5% and IL1B secr inh 15.2.
Cc1c(NC(=O)c2ccc(Br)o2)cccc1-c1nc2ccccc2o1 was read as TDP1 block -5.7%[12.3 µM], TGFb SMAD3 inh -29.8%, DT40 TDP1 no CPT 23.1µM*, TDP1 cell CPT 25.9µM* and HepG2 viability -27.9%.
CCN(CC)CCC(c1ccc2c(c1)OCO2)c1c(O)cc(OC)cc1OC (stereo not given) was read as TDP1 block 14.4%, TGFb SMAD3 inh -20.5%, DT40 TDP1 no CPT 18.4µM*, TDP1 cell CPT 20.6µM*, HepG2 viability -27.8% and IL1B secr inh -25.8.
For CCOc1cc(C2NC(=O)c3c(sc4c3CCN(C)C4)N2)ccc1OC(=O)c1ccc(F)cc1 (stereo not given) the results were TGFb SMAD3 inh 19.8%, DT40 TDP1 no CPT -16.2%, TDP1 cell CPT 3.8% and HepG2 viability -5.2%.
For CCCc1nc(C(C)(C)O)c(C(=O)O)n1Cc1ccc(-c2ccccc2-c2nn[nH]n2)cc1 the results were TDP1 block 5.8%.
`Cc1ccc(C)c(N(C)S(=O)(=O)c2ccc3[nH]cc(C(=O)NC4CCCC4)c(=O)c3c2)c1` gave TDP1 block 7.8%, TGFb SMAD3 inh inconclusive, DT40 TDP1 no CPT inconclusive, TDP1 cell CPT inconclusive and HepG2 viability -108.6%.
`Cc1c(Cl)cccc1NC(=O)CSc1ncnc2c1sc1ccccc12` gave TDP1 block -5.2%, TGFb SMAD3 inh -1.0%, DT40 TDP1 no CPT -2.1%, TDP1 cell CPT -20.2% and HepG2 viability 9.9%.
`CCCCN(CC)CCCNC(=O)c1cc2c(=O)n(C)c3ccccc3c2n1C` gave TDP1 block 2.6%, TGFb SMAD3 inh 5.0%, DT40 TDP1 no CPT inconclusive, TDP1 cell CPT inconclusive, HepG2 viability -25.3% and IL1B secr inh -73.0*.
Screening COc1ccc([C@@H]2[C@@H]3C(=O)N(C(C)(C)C)C(=O)[C@@H]3[C@]3(C)C(=O)N(c4ccc(C(F)(F)F)cc4)C(=O)N23)cc1 returned TGFb SMAD3 inh inconclusive, DT40 TDP1 no CPT 16.4µM*, TDP1 cell CPT inconclusive, HepG2 viability 2.9% and IL1B secr inh -7.2.
Screening O=C(CCN1CCCC1)c1cccs1 returned TDP1 block 11.0%, TGFb SMAD3 inh inconclusive, DT40 TDP1 no CPT 1.46µM*, TDP1 cell CPT 0.731µM*, HepG2 viability -189.5% and IL1B secr inh -13.3.
COc1ccc(NC(=O)Nc2cc(C(=O)O)ccc2N2CC3CC(C2)c2cccc(=O)n2C3)c(OC)c1 (stereo not given) was read as TDP1 block 9.1%, TGFb SMAD3 inh 5.6%, DT40 TDP1 no CPT 3.1%, TDP1 cell CPT 4.4%, HepG2 viability 6.4% and IL1B secr inh 29.5.
`OC(c1ccc(Cl)c(F)c1)c1ncc(-c2cccc(F)c2)[nH]1` (stereo not given) gave TGFb SMAD3 inh inconclusive, DT40 TDP1 no CPT inconclusive, TDP1 cell CPT inconclusive, HepG2 viability -44.2% and IL1B secr inh 16.4.
Cc1cccn2c(=O)c(/C=C(\C#N)C(=O)NCc3ccco3)c(N3CCCC(C)C3)nc12 (stereo not given) was read as TDP1 block 5.3%, TGFb SMAD3 inh inconclusive, DT40 TDP1 no CPT inconclusive, TDP1 cell CPT inconclusive, HepG2 viability -24.2% and IL1B secr inh -53.5*.
For CCN1CCCC1Cn1c(-c2ccccc2)nc2c(N3CCOCC3)nc(C)nc21 (stereo not given) the results were TDP1 block 5.7%.
CCc1nc2ccc(C(=O)NCCOc3ccc(OC)cc3)cn2c1N(CC)CCN(C)C was read as TGFb SMAD3 inh 9.2%, DT40 TDP1 no CPT -13.6%, TDP1 cell CPT -10.5%, HepG2 viability -22.6% and IL1B secr inh -23.9.
For O=C(COc1ccc2oc(-c3ccccc3)cc(=O)c2c1)NCc1ccco1 the results were TDP1 block 50.1µM*, TGFb SMAD3 inh -15.2%, DT40 TDP1 no CPT 29.1µM*, TDP1 cell CPT inconclusive, HepG2 viability -104.6% and IL1B secr inh -3.1.
Cc1nc(N2CCN(C(c3ccccc3)c3ccccc3)CC2)nc2c1C(=O)CCC2 was read as TDP1 block 1.9%.
